Our source for the inhibition values is PubChem BioAssay AID1974 (The Scripps Research Institute Molecular Screening Center, 2009).

Each structure is given as a SMILES string. Out of some 300,000 compounds screened, about 3,200 (1.1%) were called active. The list comes from a sample in which actives are over-represented; it also holds similar structures and randomly drawn compounds. Unmarked numbers belong to inactive results.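 How the source made its calls: active means inhibition above the campaign mean inhibition plus 3 SD (cut at about 35% in these data); inactive means the rest.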

In the assay the target is Glutathione S-transferase omega-1 (Homo sapiens) (UniProt P78417). The assay can be described thus: human GSTO1 enzyme inhibition – biochemical, fluorescence polarization, counter-screen for RBBP9 inhibitor project, primary screen (AID 1974).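 Further: 0% = GSTO1-1 with DMSO and 100% = wells lacking GSTO1-1 enzyme.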 As to conditions: recombinant GSTO1, activity-based probe fluorescence polarization; at 5.96 µM; active compounds read high.
Chain of Glutathione S-transferase omega-1 (Homo sapiens) (P78417 whole entry, looked up): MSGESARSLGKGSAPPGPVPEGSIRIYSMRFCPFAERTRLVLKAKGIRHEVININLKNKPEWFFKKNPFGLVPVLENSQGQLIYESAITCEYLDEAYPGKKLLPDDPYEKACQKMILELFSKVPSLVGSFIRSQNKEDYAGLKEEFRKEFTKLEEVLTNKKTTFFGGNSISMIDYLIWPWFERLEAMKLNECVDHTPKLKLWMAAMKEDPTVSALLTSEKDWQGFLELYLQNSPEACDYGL
For `O=C(c1cccnc1)N(c1cc2sc(=O)oc2c2ccccc12)S(=O)(=O)c1ccccc1`, the inhibition is 66.5% (active). With `Cc1ccc(-c2nn(-c3ccc(F)cc3)cc2C(=O)NCC(c2cccs2)N2CCOCC2)cc1` (stereo unspecified), the inhibition was -3.34%. The value for `O=C(CCn1c(SCC(=O)c2ccccc2)nc2ccccc2c1=O)NCc1ccc(F)cc1` was 62.5% (active). Under `Cc1ccc(CSCC(=O)N(C)CC(=O)Nc2ccc(C)cc2)cc1` stands -11.5%; under `CC(=O)c1c(C)[nH]c(C(=O)CN2C(=O)NC(C)(C)C2=O)c1C`, -0.38%. On to `O=C(N/N=C/c1ccc(O)c(O)c1)C1c2ccccc2Oc2ccccc21`, for which the inhibition is 35.5% (active). Consider `COc1ccc(-c2csc(Cc3nc(O)cs3)n2)cc1`, for which the inhibition is 8.36%. For `CCOc1ccc(N2CC(C(=O)N/N=C/c3sccc3C)CC2=O)cc1` (stereo unspecified), the inhibition was 8.53%. On to `CCCNC(=O)c1c(N)n(-c2ccc(S(N)(=O)=O)cc2)c2nc3ccccc3nc12`, for which the inhibition is -3.18%. Consider `COc1cccc(N(C(=O)C2COc3ccccc3O2)C(C(=O)NC2CCCCC2)c2ccc(O)cc2)c1` (stereo unspecified), for which the inhibition is 0.47%. Take `Cc1noc(C)c1C(=O)N1CCOCC1`: the inhibition was -8.26%. The value for `CCN(C(=O)COC(=O)c1sccc1C)c1c(N)n(Cc2ccccc2)c(=O)[nH]c1=O` was 13.2%; that for `O=C(Nc1cc(S(=O)(=O)N2CCOCC2)ccc1OCC(F)(F)F)c1ccc(N2CCCC2=O)cc1` was 6.19%. `Cc1coc2c(O)cc3c(c12)OC1(N2CCCCC2)C(=O)NCCCC31` (stereo unspecified): the inhibition was 74.4% (active). With `CC(C)(C)c1ccc(C(=O)NCCn2c(N)c(C#N)c3nc4ccccc4nc32)cc1`, the inhibition is 6.36%. Under `Oc1c(C=Nc2cccc3nsnc23)ccc2ccccc12` stands 64.1% (active); under `CCOC(=O)/C=C/c1ccc(C(F)(F)F)cc1S(=O)(=O)NC(C)(C)C`, -1.78%.

With `CCOC(=O)c1ccccc1C(=O)N1CCOCCOCCOCC1`, the inhibition is 0.47%. Under `CCC(C)CCN1CCN=C1N(C)C` (stereo unspecified) stands 0.8%; under `O=[N+]([O-])c1ccc(O)c(/C=N/Nc2ccccc2[N+](=O)[O-])c1`, 0.98%; under `CCN1CCN(C(=O)N[C@@H](C(=O)N[C@@H]2C(=O)N3C(C(=O)O)=C(CSc4nnnn4C)CS[C@H]23)c2ccc(O)cc2)C(=O)C1=O`, -2.08%. For `COc1ccc(N2CCN(C(=O)CCNC(=O)c3ccc(Br)cc3)CC2)cc1`, the inhibition is -8.57%. Under `Cc1ccc(NC(=O)CN(C)C(=O)Cn2nnc(-c3ccccc3)n2)cc1` stands 1.43%. For `NC(=O)C1CCN(C(=O)c2cn(-c3ccccc3)nc2-c2cccnc2)CC1`, the inhibition is 4.31%.

As for `CCOc1cc(/C=N/NC(=O)c2cccc(S(=O)(=O)N3CCOCC3)c2)ccc1OCC(=O)N(C)C`, the inhibition was 5.36%. Regarding `Cc1ccc2occ(/C=N/NC(=O)c3ccccc3C)c(=O)c2c1`, the inhibition was 23.9%.
